From PubChem BioAssay (Tox21) come the findings set out here.

Assay [1] addresses Thyrotropin receptor (Homo sapiens) (UniProt P16473). The assay is described as follows: qHTS assay to identify small molecule agonists of the thyroid stimulating hormone receptor (TSHR) signaling pathway (AID 1224843; calls by dose curve; note: nearly all actives have a fitted effect of over 45% in size). Summed up: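 HEK293 cells stably bearing the thyrotropin receptor were plated at 800 cells/well and challenged with compound (30 min, RT). Accumulated cAMP was quantified via cAMP-d2 competing for cryptate-tagged antibody.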
On the technique in general: In qHTS, concentration-response curves come from the screen itself.

Assay [2] can be described thus: qHTS assay to identify small molecule agonists of the hypoxia (HIF-1) signaling pathway (AID 1224846; active = well fitted activation curve with a large enough effect in the signal ratio in the repeat runs, not every such curve was filed as active; the % refers to the signal ratio). A digest of the protocol: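 Hypoxia-pathway activation was scored as increased beta-lactamase from an HRE-controlled reporter in ME-180 cells; plated at 2,000 cells per well with 0.5% dialyzed FBS, they were exposed 17 hrs to compounds and then given CCF4-AM.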
Assay [3] can be described thus: qHTS assay to identify small molecule agonists of H2AX - cell viability counter screen (AID 1224847; calls by dose curve; note: nearly all actives have a fitted effect of over 30% in size; note: potency is the fitted concentration of half-maximal effect). A digest of the protocol: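 After overnight plating of 1000 CHO-K1 cells per well, a 15-concentration compound series was applied for 3 hr at 37C. Luminescence from CellTiter-Glo, read following 30 min at room temperature, reflected cell viability.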
Assay [4] in a line: qHTS assay to identify small molecule antagonists of the estrogen related receptor (ERR) signaling pathway from Tox21 library (AID 1224848). Note: nearly all actives have a fitted effect of over 50% in size. Note: potency is the fitted concentration of half-maximal effect. A digest of the protocol:
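Reading was by luminescence 30 min after ONE-Glo addition. Before that, ERR cells at 2,000 per well had rested 6 h at 37 C/5% CO2 and then received pin-tooled compounds in DMSO for 18 h at 37 C.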

Assay [5] can be described thus: qHTS RealTime-Glo MT Cell Viability Assay in HEK293 cells - 32 hour (AID 1224868). Note: nearly all actives have a fitted effect of over 50% in size. Note: potency is the fitted concentration of half-maximal effect. A digest of the protocol:
(§1)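 Cells + reagent dispensed (600 cells/well, HEK293) → 5 h at 37 C/5% CO2 → 23 nL compound in DMSO pinned → 40 h at 37 C → luminescence read at 0, 8, 16, 24, 32, 40 h.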

Assay [6] can be described thus: A CellTox Green Cytotoxicity Assay to monitor cytotoxicity in HEK293 cells - 0 hour (AID 1224869). Note: nearly all actives have a fitted effect of over 50% in size. Summed up: (§2)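 Seeding of HEK293 cells together with cytotoxicity dye preceded a 5 h incubation at 37 C/5% CO2. Test compounds in DMSO were then added and fluorescence monitored across 40 h.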
Assay [7] is described as follows: qHTS RealTime-Glo MT Cell Viability Assay in HepG2 cells - 40 hour (AID 1224870). Note: nearly all actives have a fitted effect of over 50% in size. Note: potency is the fitted concentration of half-maximal effect. A digest of the protocol: (§3)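 Real-time viability: cells seeded at 600 per well together with NanoLuc and cell-permeant prosubstrate, compounds added after 5 h incubation. Luminescence tracked at 0, 8, 16, 24, 32 and 40 h of exposure.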
Assay [8] in a line: qHTS RealTime-Glo MT Cell Viability Assay in HEK293 cells - 16 hour (AID 1224872). Note: nearly all actives have a fitted effect of over 50% in size. Note: potency is the fitted concentration of half-maximal effect. A digest of the protocol: as §1
The nature of assay [9]: qHTS RealTime-Glo MT Cell Viability Assay in HEK293 cells - 40 hour (AID 1224874). Note: nearly all actives have a fitted effect of over 50% in size. Note: potency is the fitted concentration of half-maximal effect. Conditions: RealTime-Glo luminescence; max response: stronger effect = lower value. Summed up: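 Tox21 screen in HEK293 using RealTime-Glo MT chemistry, with cells and reagent co-dispensed. Luminescence proportional to viable cell number was captured at intervals during 40 h compound exposure at 37 C.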

Assay [10] can be described thus: A CellTox Green Cytotoxicity Assay to monitor cytotoxicity in HepG2 cells - 16 hour (AID 1224876). Note: nearly all actives have a fitted effect of over 45% in size. Note: potency is the fitted concentration of half-maximal effect. A digest of the protocol: (§4)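 Nonlytic assay: viable cells exclude the dye, so fluorescence scales with cell death. HepG2 at 600 cells/well, compounds added after 5 h, signal read across 40 h.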
The nature of assay [11]: qHTS RealTime-Glo MT Cell Viability Assay in HepG2 cells - 32 hour (AID 1224877). Note: nearly all actives have a fitted effect of over 55% in size. Note: potency is the fitted concentration of half-maximal effect. A digest of the protocol: (§5)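 Real-time, nonlytic viability: 600 HepG2 cells/well mixed with NanoLuc enzyme plus prosubstrate; 5 h settle, compound (DMSO) added by pintool; luminescence monitored over 40 h at 37 C.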
A short description of assay [12]: A CellTox Green Cytotoxicity Assay to monitor cytotoxicity in HepG2 cells - 24 hour (AID 1224878). Note: nearly all actives have a fitted effect of over 45% in size. Note: potency is the fitted concentration of half-maximal effect. A digest of the protocol:
as §4

Assay [13] is described as follows: A CellTox Green Cytotoxicity Assay to monitor cytotoxicity in HepG2 cells - 40 hour (AID 1224879). Note: nearly all actives have a fitted effect of over 40% in size. Note: potency is the fitted concentration of half-maximal effect. A digest of the protocol:
as §4

Assay [14] can be described thus: qHTS assay to identify small molecule agonists of the hypoxia (HIF-1) signaling pathway - cell viability counter screen (AID 1224844; calls by dose curve; note: nearly all actives have a fitted effect of over 50% in size). Summed up: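 Multiplexed with the HRE beta-lactamase assay, this viability read used CellTiter-Glo luminescence (30 min, RT) on HRE-bla ME-180 cells treated 17 hrs with compounds in 0.5% dialyzed FBS medium.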
Assay [15] in a line: qHTS assay to identify small molecule agonists of H2AX (AID 1224845; active = well fitted activation curve with a large enough effect in the signal ratio in the repeat runs, not every such curve was filed as active; the % refers to the signal ratio). A digest of the protocol: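 Phospho-H2AX Ser139 measured by HTRF (ex 320 nm; em 665 and 620 nm) after 24 hr antibody incubation. Compounds, 15 concentrations, 0.76% DMSO, were applied to CHO-K1 cells for 3hr at 37C before lysis.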
Assay [16] in a line: qHTS assay to identify small molecule agonists of the estrogen related receptor (ERR) signaling pathway from Tox21 library (AID 1224849; calls by dose curve; note: nearly all actives have a fitted effect of over 15% in size). Conditions: ERR reporter cell line, ONE-Glo luciferase, 18 h; at 92.4 µM (top of the series) unless noted. A digest of the protocol: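 Six hours post-seeding at 37 C/5% CO2, ERR cells receive DMSO-solubilised compounds; after 18 h at 37 C, ONE-Glo reagent is applied and luminescence recorded.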

Assay [17] can be described thus: qHTS RealTime-Glo MT Cell Viability Assay in HepG2 cells - 24 hour (AID 1224867). Note: nearly all actives have a fitted effect of over 50% in size. Note: potency is the fitted concentration of half-maximal effect. A digest of the protocol:
as §5

Assay [18] in a line: A CellTox Green Cytotoxicity Assay to monitor cytotoxicity in HEK293 cells - 40 hour (AID 1224871). Note: nearly all actives have a fitted effect of over 45% in size. Note: potency is the fitted concentration of half-maximal effect. A digest of the protocol: as §2
A short description of assay [19]: qHTS RealTime-Glo MT Cell Viability Assay in HepG2 cells - 8 hour (AID 1224873). Note: nearly all actives have a fitted effect of over 55% in size. Summed up: as §3
Assay [20] can be described thus: A CellTox Green Cytotoxicity Assay to monitor cytotoxicity in HEK293 cells - 24 hour (AID 1224875). Note: nearly all actives have a fitted effect of over 45% in size. A digest of the protocol: as §2

Values without a mark were called inactive. Records with an inconclusive call do not appear. Calls of active or inactive are those of the source. Unless noted, calls come from the whole dose curve; as a rule, active = well fitted curve in the direction sought with a large enough effect in the repeat runs; inconclusive = weak or mixed curves; inactive = no such curve, though single readings can be large; an effect the other way counts as inactive or inconclusive.
% is set by controls: 0 for no effect and ±100 for the full control effect.

Chain of Thyrotropin receptor (Homo sapiens) (P16473 whole entry, looked up): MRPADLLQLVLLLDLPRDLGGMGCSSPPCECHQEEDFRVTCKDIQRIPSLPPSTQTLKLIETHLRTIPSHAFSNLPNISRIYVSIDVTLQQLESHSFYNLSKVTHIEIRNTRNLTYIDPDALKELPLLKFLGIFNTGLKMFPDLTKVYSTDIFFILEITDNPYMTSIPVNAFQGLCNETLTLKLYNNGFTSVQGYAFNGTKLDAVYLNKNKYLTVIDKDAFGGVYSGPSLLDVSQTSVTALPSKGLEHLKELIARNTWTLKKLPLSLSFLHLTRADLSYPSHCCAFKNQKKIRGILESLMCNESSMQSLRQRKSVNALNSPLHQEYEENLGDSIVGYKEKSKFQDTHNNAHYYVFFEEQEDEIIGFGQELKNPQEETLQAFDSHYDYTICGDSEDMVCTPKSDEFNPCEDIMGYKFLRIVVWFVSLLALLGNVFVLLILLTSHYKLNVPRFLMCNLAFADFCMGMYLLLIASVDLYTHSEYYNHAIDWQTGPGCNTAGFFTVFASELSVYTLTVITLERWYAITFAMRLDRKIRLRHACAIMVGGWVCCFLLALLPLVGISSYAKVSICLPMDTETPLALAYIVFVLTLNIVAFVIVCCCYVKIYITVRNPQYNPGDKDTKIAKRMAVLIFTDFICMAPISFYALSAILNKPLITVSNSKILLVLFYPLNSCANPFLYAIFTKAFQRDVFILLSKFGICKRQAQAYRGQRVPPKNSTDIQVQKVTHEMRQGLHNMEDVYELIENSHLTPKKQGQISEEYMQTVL

Turning to `COc1cc2ncnc(Nc3ccc(F)c(Cl)c3)c2cc1OCCCN1CCOCC1`, the Potency entry in [1] and in assay [6] was “inactive” each time. Besides, the result in assay [2] was inactive. Moreover, the Potency in assay [3] is 55.2 µM (active); in [4], 13.3 µM (active); in assay [5], 9.52 µM (active); in assay [7], 26.8 µM (active); in [8] it was 9.52 µM (active); in assay [9], 10.7 µM (active). In addition, the Potency in assay [10], in assay [11], in [12] and in assay [13] was 23.9 µM (active) each time.
As to `NCC1CCCC(CN)C1` (configuration not stated), the Potency entry in assay [14], in assay [15], in assay [3], in assay [4], in assay [17] and in [5] was “inactive” throughout. Besides, the Potency entry in assay [6], in [7], in [18], in assay [8], in assay [19] and in [20] was “inactive” throughout. The Potency entry in assay [10], in assay [11], in assay [12] and in [13] was “inactive” each time. Also, the call in assay [2] was inactive. The activity change, positive = activation in assay [16] was -0.124%. Besides, the max response in assay [9] is -13.1%.
In the case of `CCCCC(CC)C(=O)OCCOCCOCCOCCOC(=O)C(CC)CCCC` (configuration not stated), the Potency entry in assay [14], in [15], in [3], in assay [17], in assay [7] and in assay [18] was “inactive” throughout. Further, the Potency result in [19], in assay [20], in assay [10], in [11], in [12] and in assay [13] was “inactive” throughout. In addition, in assay [2], the call was inactive. Moreover, the Potency in assay [4] is 30.6 µM (active). Besides, the activity change, positive = activation in assay [16] was -33%.
For `O=C(Nc1ccc([N+](=O)[O-])cc1)Nc1ccc([N+](=O)[O-])cc1`, the Potency result in [1], in [15], in assay [6], in assay [7], in assay [19] and in [20] was “inactive” each time. The Potency result in assay [10] is “inactive”. Besides, the molecule was called inactive in [2]. Besides, the values for the Potency in assay [18] and in assay [9] were 13.4 µM (active) and 7.56 µM (active), respectively.
Take `CCc1nn(CCCN2CCN(c3cccc(Cl)c3)CC2)c(=O)n1CCOc1ccccc1`: the Potency entry in assay [1], in assay [15], in assay [6], in assay [20], in [10] and in [12] was “inactive” each time. In addition, the molecule was called inactive in assay [2]. In addition, the Potency was 23.9 µM (active) in [17], 8.49 µM (active) in [5], 8.49 µM (active) in [8] and 8.49 µM (active) in assay [9].
Take `Cc1ccc(Nc2nccc(N(C)c3ccc4c(C)n(C)nc4c3)n2)cc1S(N)(=O)=O`: the Potency entry in assay [14], in assay [15], in assay [3], in assay [17], in assay [6] and in assay [7] was “inactive” each time. Further, the Potency entry in assay [19], in assay [20], in [10], in [11], in assay [12] and in assay [13] was “inactive” in each case. Besides, the call in [2] was inactive. In addition, the Potency in [4] is 11.9 µM (active); in assay [5], 1.2 µM (active); in assay [8], 1.9 µM (active); in assay [9], 1.34 µM (active).
With `Oc1ccc(Nc2ccccc2)cc1`, the Potency entry in assay [1], in [3], in assay [6], in assay [7], in [10] and in assay [11] was “inactive” each time. Further, the Potency entry in [12] and in assay [13] was “inactive” each time. In addition, the molecule was called inactive in assay [2]. Besides, the Potency in [4] is 24.3 µM (active); in assay [5] it was 21.9 µM (active); in assay [8] it was 19.5 µM (active); in assay [9] it was 19.5 µM (active). For the same molecule, the activity change, positive = activation in [16] is -35.9%.
For `CCCCN(CCCC)C(=S)SSC(=S)N(CCCC)CCCC`, the Potency entry in assay [1], in assay [17], in [6], in assay [7], in assay [20] and in [10] was “inactive” throughout. In addition, the Potency result in assay [11], in assay [12] and in [13] was “inactive” throughout. Also, the Potency in assay [3] was 112 µM (active); in assay [5] it was 43.2 µM (active); in assay [8] it was 48.5 µM (active); in assay [9], 38.5 µM (active).
